# Experimental data from PubChem BioAssay AID1508601 (ICCB-Longwood Screening Facility, Harvard Medical School, 2020).
# The campaign covered roughly 5,700 compounds. About 85 (1%) were called active. No stated cut-off is given here; in the data, active means p53-positive nuclei above about 36% (passing the limit was not always enough); inactive means the rest. For the sample, actives were picked, then their nearest neighbours and some compounds at random.
# Assays:
# [1] = nuclear p53 accumulation, HPV+ cells – imaging, p53-positive nuclei imaging, 24 h, 48 h (AID 1508601); details: 24/48 h
# [2] = target: Cellular tumor antigen p53 (Homo sapiens) (UniProt P04637); assay: as above; details: 24/48 h, stronger effect = higher value
# [3] = measured here: cell number at 24 h, Library stock concentration: 3.33 mM
# [4] = measured here: cell number at 24 h, concentration not given here
# [5] = measured here: cell number at 48 h, Library stock concentration: 3.33 mM
# [6] = measured here: cell number at 48 h, concentration not given here
# [7] = Library stock concentration: 3.33 mM
# [8] = measured here: p53 positive nuclei at 24 h, Library stock concentration: 3.33 mM
# [9] = measured here: p53 positive nuclei at 24 h, concentration not given here
# [10] = measured here: cell number at 24 h, Library stock concentration: 10 mM
# [11] = measured here: cell number at 48 h, Library stock concentration: 10 mM
# [12] = Library stock concentration: 10 mM
# [13] = measured here: p53 positive nuclei at 24 h, Library stock concentration: 10 mM
# Chain of Cellular tumor antigen p53 (Homo sapiens) (P04637 whole entry, looked up): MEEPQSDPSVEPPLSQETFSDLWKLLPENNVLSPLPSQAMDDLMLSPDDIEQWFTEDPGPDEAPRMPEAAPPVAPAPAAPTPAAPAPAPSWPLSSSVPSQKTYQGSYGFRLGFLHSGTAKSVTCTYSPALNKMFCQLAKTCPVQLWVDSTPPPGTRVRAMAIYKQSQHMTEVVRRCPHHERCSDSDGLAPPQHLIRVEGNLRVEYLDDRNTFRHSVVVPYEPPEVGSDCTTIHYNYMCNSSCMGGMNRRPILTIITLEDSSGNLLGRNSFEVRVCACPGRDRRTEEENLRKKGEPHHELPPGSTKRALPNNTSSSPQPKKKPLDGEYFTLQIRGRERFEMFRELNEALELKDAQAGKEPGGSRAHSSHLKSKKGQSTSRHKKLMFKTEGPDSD
compound,measurement,setting,value
O=C(O)CCNC(=O)c1ccccc1,"nuclei count, normalised",[1]; [3],113%
same,"nuclei count, normalised",[1]; [4],110%
same,"nuclei count, normalised",[1]; [5],105%
same,"nuclei count, normalised",[1]; [6],110%
same,"p53-positive nuclei, normalised",[2]; [7],0.0364% (inactive)
same,"p53-positive nuclei, normalised",[2]; concentration not given here,0.0211% (inactive)
same,"p53-positive nuclei, normalised",[2]; [8],-0.327%
same,"p53-positive nuclei, normalised",[2]; [9],-0.211%
CCCCCC(=O)/C=C/[C@H]1[C@H](O)CC(=O)[C@@H]1CCCCCCC(=O)O,"nuclei count, normalised",[1]; [4],107%
same,"nuclei count, normalised",[1]; [6],107%
same,"p53-positive nuclei, normalised",[2]; concentration not given here,-0.0323% (inactive)
same,"p53-positive nuclei, normalised",[2]; [9],-0.0183%
CCCCCNC(=O)N1CCC2(CC1)Nc1ccccc1N(CC1CC1)C2=O,"nuclei count, normalised",[1]; [4],105%
same,"nuclei count, normalised",[1]; [6],110%
same,"p53-positive nuclei, normalised",[2]; concentration not given here,-0.23% (inactive)
same,"p53-positive nuclei, normalised",[2]; [9],-0.154%
O=C(O)c1ccc(C=C2SC(=S)N(c3cccc(C(F)(F)F)c3)C2=O)cc1,"nuclei count, normalised",[1]; [3],76.4%
same,"nuclei count, normalised",[1]; [5],78.4%
same,"p53-positive nuclei, normalised",[2]; [7],-0.0579% (inactive)
same,"p53-positive nuclei, normalised",[2]; [8],-0.316%
COc1ccc(N2C(=O)C(=Cc3ccc([N+](=O)[O-])s3)SC2=S)cc1,"nuclei count, normalised","[1]; measured here: cell number at 24 h, Library stock concentration: 500 nM",117%
same,"nuclei count, normalised","[1]; measured here: cell number at 24 h, Library stock concentration: 1.5 uM",113%
same,"nuclei count, normalised","[1]; measured here: cell number at 24 h, Library stock concentration: 4.6 uM",108%
same,"nuclei count, normalised","[1]; measured here: cell number at 24 h, Library stock concentration: 13.7 uM",110%
same,"nuclei count, normalised","[1]; measured here: cell number at 24 h, Library stock concentration: 41 uM",105%
same,"nuclei count, normalised","[1]; measured here: cell number at 24 h, Library stock concentration: 123 uM",88.7%
same,"nuclei count, normalised","[1]; measured here: cell number at 24 h, Library stock concentration: 370 uM",69.2%
same,"nuclei count, normalised","[1]; measured here: cell number at 24 h, Library stock concentration: 1.111 mM",62.1%
same,"nuclei count, normalised","[1]; measured here: cell number at 24 h, Library stock concentration: 3.333 mM",48.5%
same,"nuclei count, normalised",[1]; [10],37.6%
same,"nuclei count, normalised","[1]; measured here: cell number at 48 h, Library stock concentration: 500 nM",110%
same,"nuclei count, normalised","[1]; measured here: cell number at 48 h, Library stock concentration: 1.5 uM",106%
same,"nuclei count, normalised","[1]; measured here: cell number at 48 h, Library stock concentration: 4.6 uM",107%
same,"nuclei count, normalised","[1]; measured here: cell number at 48 h, Library stock concentration: 13.7 uM",104%
same,"nuclei count, normalised","[1]; measured here: cell number at 48 h, Library stock concentration: 41 uM",108%
same,"nuclei count, normalised","[1]; measured here: cell number at 48 h, Library stock concentration: 123 uM",87.8%
same,"nuclei count, normalised","[1]; measured here: cell number at 48 h, Library stock concentration: 370 uM",59.1%
same,"nuclei count, normalised","[1]; measured here: cell number at 48 h, Library stock concentration: 1.111 mM",49.4%
same,"nuclei count, normalised","[1]; measured here: cell number at 48 h, Library stock concentration: 3.333 mM",31.9%
same,"nuclei count, normalised",[1]; [11],24.4%
same,"p53-positive nuclei, normalised",[2]; Library stock concentration: 500 nM,0.221% (inactive)
same,"p53-positive nuclei, normalised",[2]; Library stock concentration: 1.5 uM,0.0846% (inactive)
same,"p53-positive nuclei, normalised",[2]; Library stock concentration: 4.6 uM,0.192% (inactive)
same,"p53-positive nuclei, normalised",[2]; Library stock concentration: 13.7 uM,-0.0302% (inactive)
same,"p53-positive nuclei, normalised",[2]; Library stock concentration: 41 uM,0.353% (inactive)
same,"p53-positive nuclei, normalised",[2]; Library stock concentration: 123 uM,5.11% (inactive)
same,"p53-positive nuclei, normalised",[2]; Library stock concentration: 370 uM,28.8% (inactive)
same,"p53-positive nuclei, normalised",[2]; Library stock concentration: 1.111 mM,38.4% (inactive)
same,"p53-positive nuclei, normalised",[2]; Library stock concentration: 3.333 mM,79.8% (active)
same,"p53-positive nuclei, normalised",[2]; [12],117% (active)
same,"p53-positive nuclei, normalised","[2]; measured here: p53 positive nuclei at 24 h, Library stock concentration: 500 nM",-0.0612%
same,"p53-positive nuclei, normalised","[2]; measured here: p53 positive nuclei at 24 h, Library stock concentration: 1.5 uM",0.0572%
same,"p53-positive nuclei, normalised","[2]; measured here: p53 positive nuclei at 24 h, Library stock concentration: 4.6 uM",0.0046%
same,"p53-positive nuclei, normalised","[2]; measured here: p53 positive nuclei at 24 h, Library stock concentration: 13.7 uM",0.00591%
same,"p53-positive nuclei, normalised","[2]; measured here: p53 positive nuclei at 24 h, Library stock concentration: 41 uM",0.0741%
same,"p53-positive nuclei, normalised","[2]; measured here: p53 positive nuclei at 24 h, Library stock concentration: 123 uM",5.3%
same,"p53-positive nuclei, normalised","[2]; measured here: p53 positive nuclei at 24 h, Library stock concentration: 370 uM",28.7%
same,"p53-positive nuclei, normalised","[2]; measured here: p53 positive nuclei at 24 h, Library stock concentration: 1.111 mM",41.6%
same,"p53-positive nuclei, normalised","[2]; measured here: p53 positive nuclei at 24 h, Library stock concentration: 3.333 mM",85.9%
same,"p53-positive nuclei, normalised",[2]; [13],121%
C/C=C/C(=O)O[C@H](COCCCCCCCCCCCCCCCC)COP(=O)([O-])OCC[N+](C)(C)C,"nuclei count, normalised",[1]; [4],91.3%
same,"nuclei count, normalised",[1]; [6],103%
same,"p53-positive nuclei, normalised",[2]; concentration not given here,-0.0567% (inactive)
same,"p53-positive nuclei, normalised",[2]; [9],0.0947%
CCCCCCCCCCCCCCCCCC(=O)OCC,"nuclei count, normalised",[1]; [4],111%
same,"nuclei count, normalised",[1]; [6],110%
same,"p53-positive nuclei, normalised",[2]; concentration not given here,-0.0271% (inactive)
same,"p53-positive nuclei, normalised",[2]; [9],-0.00774%
N=c1ccn2c(n1)OC1C(O)C(CO)OC12 (stereo not drawn),"nuclei count, normalised",[1]; [3],61.4%
same,"nuclei count, normalised",[1]; [5],51.8%
same,"p53-positive nuclei, normalised",[2]; [7],0.1% (inactive)
same,"p53-positive nuclei, normalised",[2]; [8],-0.25%
Nc1cccc(OCc2ccccc2)c1,"nuclei count, normalised","[1]; measured here: cell number at 24 h, Library stock concentration: 46 uM",111%
same,"nuclei count, normalised","[1]; measured here: cell number at 24 h, Library stock concentration: 278 uM",109%
same,"nuclei count, normalised","[1]; measured here: cell number at 24 h, Library stock concentration: 1.67 mM",109%
same,"nuclei count, normalised",[1]; [10],99%
same,"nuclei count, normalised","[1]; measured here: cell number at 48 h, Library stock concentration: 46 uM",106%
same,"nuclei count, normalised","[1]; measured here: cell number at 48 h, Library stock concentration: 278 uM",111%
same,"nuclei count, normalised","[1]; measured here: cell number at 48 h, Library stock concentration: 1.67 mM",109%
same,"nuclei count, normalised",[1]; [11],103%
same,"p53-positive nuclei, normalised",[2]; Library stock concentration: 46 uM,-0.0623% (inactive)
same,"p53-positive nuclei, normalised",[2]; Library stock concentration: 278 uM,-0.108% (inactive)
same,"p53-positive nuclei, normalised",[2]; Library stock concentration: 1.67 mM,0.151% (inactive)
same,"p53-positive nuclei, normalised",[2]; [12],0.0982% (inactive)
same,"p53-positive nuclei, normalised","[2]; measured here: p53 positive nuclei at 24 h, Library stock concentration: 46 uM",-0.0998%
same,"p53-positive nuclei, normalised","[2]; measured here: p53 positive nuclei at 24 h, Library stock concentration: 278 uM",-0.155%
same,"p53-positive nuclei, normalised","[2]; measured here: p53 positive nuclei at 24 h, Library stock concentration: 1.67 mM",0.0148%
same,"p53-positive nuclei, normalised",[2]; [13],-0.152%
